Data: ChEMBL document CHEMBL2218924, “A broad activity screen in support of a chemogenomic map for kinase signalling research and drug discovery” (Biochem J, 2013)

Experiments:
[1] = biological target: T1, Serine/threonine-protein kinase TAO1 (Homo sapiens) (UniProt Q7L7X3); conditions: at 10 µM
T1 sequence (whole entry): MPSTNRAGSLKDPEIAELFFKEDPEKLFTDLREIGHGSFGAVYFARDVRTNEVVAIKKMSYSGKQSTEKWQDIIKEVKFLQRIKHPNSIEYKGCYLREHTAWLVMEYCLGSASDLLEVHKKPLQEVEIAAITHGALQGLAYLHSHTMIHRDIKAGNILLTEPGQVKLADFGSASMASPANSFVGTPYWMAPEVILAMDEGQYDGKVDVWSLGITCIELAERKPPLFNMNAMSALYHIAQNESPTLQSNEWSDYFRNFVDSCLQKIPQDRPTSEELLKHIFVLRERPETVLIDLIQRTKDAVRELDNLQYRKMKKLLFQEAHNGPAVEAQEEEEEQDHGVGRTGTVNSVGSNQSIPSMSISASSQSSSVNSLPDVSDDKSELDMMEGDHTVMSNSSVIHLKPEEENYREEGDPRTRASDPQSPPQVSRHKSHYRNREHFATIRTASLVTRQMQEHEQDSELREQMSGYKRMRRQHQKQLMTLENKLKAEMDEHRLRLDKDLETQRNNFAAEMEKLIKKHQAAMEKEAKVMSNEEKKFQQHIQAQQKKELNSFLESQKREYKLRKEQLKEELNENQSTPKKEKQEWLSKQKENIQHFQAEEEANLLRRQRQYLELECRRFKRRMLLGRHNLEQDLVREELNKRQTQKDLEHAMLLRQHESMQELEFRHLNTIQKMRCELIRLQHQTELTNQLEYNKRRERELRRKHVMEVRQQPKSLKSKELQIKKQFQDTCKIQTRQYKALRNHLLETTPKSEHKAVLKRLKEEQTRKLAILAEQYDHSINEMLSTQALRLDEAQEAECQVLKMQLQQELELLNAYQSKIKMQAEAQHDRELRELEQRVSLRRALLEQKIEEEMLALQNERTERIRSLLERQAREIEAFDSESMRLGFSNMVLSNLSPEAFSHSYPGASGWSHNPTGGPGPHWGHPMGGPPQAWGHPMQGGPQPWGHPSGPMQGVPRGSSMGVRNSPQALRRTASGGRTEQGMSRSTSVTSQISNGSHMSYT

[2] = biological target: T2, Serine/threonine-protein kinase TAO2 (Homo sapiens) (UniProt Q9UL54); conditions: at 1 µM
T2 sequence (whole entry): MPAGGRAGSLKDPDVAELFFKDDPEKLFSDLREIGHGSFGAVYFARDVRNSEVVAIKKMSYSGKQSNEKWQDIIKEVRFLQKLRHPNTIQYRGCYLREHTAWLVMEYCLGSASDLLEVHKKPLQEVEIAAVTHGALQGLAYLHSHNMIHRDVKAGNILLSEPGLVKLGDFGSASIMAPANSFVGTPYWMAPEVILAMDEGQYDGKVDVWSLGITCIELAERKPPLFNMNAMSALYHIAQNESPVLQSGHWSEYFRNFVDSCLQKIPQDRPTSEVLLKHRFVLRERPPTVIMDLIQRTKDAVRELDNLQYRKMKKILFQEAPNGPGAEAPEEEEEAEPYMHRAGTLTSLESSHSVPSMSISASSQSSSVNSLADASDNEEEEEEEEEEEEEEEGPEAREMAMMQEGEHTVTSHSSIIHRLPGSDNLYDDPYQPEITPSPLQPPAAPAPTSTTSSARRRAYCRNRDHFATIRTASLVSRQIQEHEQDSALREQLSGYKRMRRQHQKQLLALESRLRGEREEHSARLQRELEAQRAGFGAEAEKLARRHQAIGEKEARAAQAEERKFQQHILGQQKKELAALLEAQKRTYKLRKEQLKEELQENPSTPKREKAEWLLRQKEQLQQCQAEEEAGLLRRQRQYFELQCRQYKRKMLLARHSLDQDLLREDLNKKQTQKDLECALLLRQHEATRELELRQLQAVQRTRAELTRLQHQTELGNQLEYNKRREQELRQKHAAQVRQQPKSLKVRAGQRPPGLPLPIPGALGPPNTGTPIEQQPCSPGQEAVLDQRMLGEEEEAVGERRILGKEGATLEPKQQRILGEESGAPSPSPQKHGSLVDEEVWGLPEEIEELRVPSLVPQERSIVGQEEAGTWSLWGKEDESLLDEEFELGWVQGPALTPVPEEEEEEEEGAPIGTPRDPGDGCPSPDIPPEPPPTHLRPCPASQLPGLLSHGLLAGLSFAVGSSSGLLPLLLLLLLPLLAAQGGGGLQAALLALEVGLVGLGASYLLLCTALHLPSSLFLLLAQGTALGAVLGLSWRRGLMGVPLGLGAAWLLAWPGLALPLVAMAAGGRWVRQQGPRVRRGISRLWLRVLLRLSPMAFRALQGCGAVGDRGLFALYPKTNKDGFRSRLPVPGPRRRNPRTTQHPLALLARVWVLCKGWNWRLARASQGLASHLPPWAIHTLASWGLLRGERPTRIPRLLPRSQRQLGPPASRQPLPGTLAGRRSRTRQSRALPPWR

[3] = biological target: T2, Serine/threonine-protein kinase TAO2 (Homo sapiens); conditions: at 10 µM
[4] = biological target: T3, Serine/threonine-protein kinase TAO3 (Homo sapiens) (UniProt Q9H2K8); conditions: at 1 µM
T3 sequence (whole entry): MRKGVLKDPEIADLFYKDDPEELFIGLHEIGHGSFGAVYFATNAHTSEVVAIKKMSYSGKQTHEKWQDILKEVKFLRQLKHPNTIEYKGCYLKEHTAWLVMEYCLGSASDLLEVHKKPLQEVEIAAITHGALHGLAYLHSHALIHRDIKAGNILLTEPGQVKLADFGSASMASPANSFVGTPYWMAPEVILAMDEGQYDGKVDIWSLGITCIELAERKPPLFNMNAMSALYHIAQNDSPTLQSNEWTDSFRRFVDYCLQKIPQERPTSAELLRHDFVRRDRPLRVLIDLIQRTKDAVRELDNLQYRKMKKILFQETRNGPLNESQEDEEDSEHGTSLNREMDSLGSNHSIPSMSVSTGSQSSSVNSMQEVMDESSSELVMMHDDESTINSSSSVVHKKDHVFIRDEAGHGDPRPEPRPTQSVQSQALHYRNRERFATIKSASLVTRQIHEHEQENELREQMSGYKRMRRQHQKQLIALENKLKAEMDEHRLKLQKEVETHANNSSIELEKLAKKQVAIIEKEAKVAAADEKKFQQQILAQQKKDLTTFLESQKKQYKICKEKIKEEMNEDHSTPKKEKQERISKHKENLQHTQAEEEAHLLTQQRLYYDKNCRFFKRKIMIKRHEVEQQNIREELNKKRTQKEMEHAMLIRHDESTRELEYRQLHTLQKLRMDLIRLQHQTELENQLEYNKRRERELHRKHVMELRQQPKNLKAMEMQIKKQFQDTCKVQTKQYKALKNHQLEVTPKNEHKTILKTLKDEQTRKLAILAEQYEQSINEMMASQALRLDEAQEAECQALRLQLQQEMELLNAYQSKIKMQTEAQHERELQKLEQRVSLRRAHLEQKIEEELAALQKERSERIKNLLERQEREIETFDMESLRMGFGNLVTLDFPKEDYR

[5] = biological target: T3, Serine/threonine-protein kinase TAO3 (Homo sapiens); conditions: at 10 µM
[6] = biological target: T4, Serine/threonine-protein kinase TBK1 (Homo sapiens) (UniProt Q9UHD2); conditions: at 1 µM
T4 sequence (whole entry): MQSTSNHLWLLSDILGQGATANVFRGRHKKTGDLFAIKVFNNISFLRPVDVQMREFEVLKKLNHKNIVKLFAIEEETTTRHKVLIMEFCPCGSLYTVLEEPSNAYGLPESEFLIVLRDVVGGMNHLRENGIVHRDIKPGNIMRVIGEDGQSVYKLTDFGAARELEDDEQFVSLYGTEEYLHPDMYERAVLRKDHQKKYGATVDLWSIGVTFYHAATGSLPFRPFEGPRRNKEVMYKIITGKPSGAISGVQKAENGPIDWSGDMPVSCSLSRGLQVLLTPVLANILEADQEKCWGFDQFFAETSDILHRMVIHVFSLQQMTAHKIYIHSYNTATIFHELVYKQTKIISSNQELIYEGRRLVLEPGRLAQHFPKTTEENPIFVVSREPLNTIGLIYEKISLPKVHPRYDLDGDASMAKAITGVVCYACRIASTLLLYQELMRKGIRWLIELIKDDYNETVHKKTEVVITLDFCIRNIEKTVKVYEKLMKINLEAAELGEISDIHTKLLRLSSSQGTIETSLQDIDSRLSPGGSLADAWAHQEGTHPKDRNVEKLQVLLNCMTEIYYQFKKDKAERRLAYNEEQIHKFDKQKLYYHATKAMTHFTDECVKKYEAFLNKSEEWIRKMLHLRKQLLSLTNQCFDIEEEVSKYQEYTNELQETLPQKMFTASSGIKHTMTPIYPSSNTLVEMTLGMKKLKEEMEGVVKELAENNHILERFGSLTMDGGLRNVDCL

[7] = biological target: T4, Serine/threonine-protein kinase TBK1 (Homo sapiens); conditions: at 10 µM
[8] = biological target: T5, Inhibitor of nuclear factor kappa-B kinase subunit beta (Homo sapiens) (UniProt O14920); conditions: at 1 µM
T5 sequence (whole entry): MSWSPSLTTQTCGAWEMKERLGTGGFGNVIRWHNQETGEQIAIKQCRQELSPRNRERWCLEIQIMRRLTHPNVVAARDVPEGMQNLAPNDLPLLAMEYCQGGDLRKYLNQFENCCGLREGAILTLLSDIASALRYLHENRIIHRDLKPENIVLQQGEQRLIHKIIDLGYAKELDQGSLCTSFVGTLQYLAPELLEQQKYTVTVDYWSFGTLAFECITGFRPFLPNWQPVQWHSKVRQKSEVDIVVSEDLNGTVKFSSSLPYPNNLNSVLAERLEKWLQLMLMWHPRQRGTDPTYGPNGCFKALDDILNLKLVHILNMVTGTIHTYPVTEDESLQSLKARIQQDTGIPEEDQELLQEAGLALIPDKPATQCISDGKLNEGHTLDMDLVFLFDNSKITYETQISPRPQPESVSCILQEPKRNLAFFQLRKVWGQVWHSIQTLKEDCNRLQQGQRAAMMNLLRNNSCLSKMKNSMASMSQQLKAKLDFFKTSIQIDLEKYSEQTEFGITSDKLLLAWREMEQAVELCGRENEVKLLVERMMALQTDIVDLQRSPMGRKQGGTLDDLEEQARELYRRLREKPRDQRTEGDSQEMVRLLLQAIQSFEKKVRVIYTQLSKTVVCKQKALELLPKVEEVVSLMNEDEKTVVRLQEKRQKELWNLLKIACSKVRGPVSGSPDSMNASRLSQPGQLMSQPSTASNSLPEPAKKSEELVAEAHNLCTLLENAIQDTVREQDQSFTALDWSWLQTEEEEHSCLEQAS

[9] = biological target: T5, Inhibitor of nuclear factor kappa-B kinase subunit beta (Homo sapiens); conditions: at 10 µM
[10] = biological target: T6, Mitogen-activated protein kinase kinase kinase 7 (Homo sapiens) (UniProt O43318); conditions: at 1 µM
T6 sequence (whole entry): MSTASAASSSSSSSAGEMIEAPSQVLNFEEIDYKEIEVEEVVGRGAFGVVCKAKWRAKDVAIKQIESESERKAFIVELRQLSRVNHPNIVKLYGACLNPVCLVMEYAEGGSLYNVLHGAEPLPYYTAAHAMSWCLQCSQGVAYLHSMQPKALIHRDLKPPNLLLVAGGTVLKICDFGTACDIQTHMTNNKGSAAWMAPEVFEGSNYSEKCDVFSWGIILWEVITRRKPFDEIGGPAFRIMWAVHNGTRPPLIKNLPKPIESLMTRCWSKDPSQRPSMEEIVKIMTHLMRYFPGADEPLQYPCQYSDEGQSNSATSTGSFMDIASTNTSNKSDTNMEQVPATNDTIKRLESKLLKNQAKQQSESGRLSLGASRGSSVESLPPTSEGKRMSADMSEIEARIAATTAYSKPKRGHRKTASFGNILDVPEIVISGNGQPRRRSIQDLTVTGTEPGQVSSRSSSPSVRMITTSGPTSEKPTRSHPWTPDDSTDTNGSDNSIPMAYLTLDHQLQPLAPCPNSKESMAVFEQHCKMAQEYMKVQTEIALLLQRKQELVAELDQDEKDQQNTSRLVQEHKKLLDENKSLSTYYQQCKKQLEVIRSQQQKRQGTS

[11] = biological target: T6, Mitogen-activated protein kinase kinase kinase 7 (Homo sapiens); conditions: at 10 µM
[12] = biological target: T7, Inhibitor of nuclear factor kappa-B kinase subunit alpha (Homo sapiens) (UniProt O15111); conditions: at 10 µM
T7 sequence (whole entry): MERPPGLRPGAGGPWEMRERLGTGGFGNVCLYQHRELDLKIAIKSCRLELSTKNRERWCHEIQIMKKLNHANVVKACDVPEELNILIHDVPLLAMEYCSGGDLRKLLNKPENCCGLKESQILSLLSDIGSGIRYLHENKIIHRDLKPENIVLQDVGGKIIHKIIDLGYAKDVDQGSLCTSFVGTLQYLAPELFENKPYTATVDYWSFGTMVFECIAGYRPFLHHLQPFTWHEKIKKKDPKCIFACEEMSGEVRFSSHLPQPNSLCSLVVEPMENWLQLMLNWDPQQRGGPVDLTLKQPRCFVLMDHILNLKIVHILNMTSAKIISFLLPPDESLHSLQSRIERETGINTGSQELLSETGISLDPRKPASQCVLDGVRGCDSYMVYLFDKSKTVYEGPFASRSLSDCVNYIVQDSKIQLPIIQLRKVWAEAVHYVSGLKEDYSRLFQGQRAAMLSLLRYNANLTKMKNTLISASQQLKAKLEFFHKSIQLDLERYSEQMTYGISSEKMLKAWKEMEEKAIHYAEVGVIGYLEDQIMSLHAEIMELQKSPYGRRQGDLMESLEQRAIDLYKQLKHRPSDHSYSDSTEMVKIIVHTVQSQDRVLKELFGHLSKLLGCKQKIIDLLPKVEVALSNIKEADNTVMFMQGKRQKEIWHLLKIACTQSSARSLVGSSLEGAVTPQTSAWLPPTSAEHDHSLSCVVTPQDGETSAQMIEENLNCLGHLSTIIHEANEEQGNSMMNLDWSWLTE

Structure (SMILES) | residual activity [1] | residual activity [2] | residual activity [3] | residual activity [4] | residual activity [5] | residual activity [6] | residual activity [7] | residual activity [8] | residual activity [9] | residual activity [10] | residual activity [11] | residual activity [12]
COc1cc2nccc(Oc3ccc(NC(=O)Nc4cc(C)on4)c(Cl)c3)c2cc1OC | 52% | 73% | 43% | 82% | 57% | 82% | 68% | 104% | 102% |  |  | 
Cc1cc(C)c(/C=C2\C(=O)Nc3ccccc32)[nH]1 |  |  | 105% |  |  |  | 52% |  |  | 76% | 71% | 73%
